Shown are actives, neighbours in structure and some others; about 4.5% of the full set was active somewhere.
ssDAF12 agonist: S. stercoralis DAF-12 activation, primary screen; 1% of 370,000 active; activation, % at 6.8 µM; AID 652126; HEK293 ssDAF-12/GRIP1 lit1-tk-luc reporter, luminescence; % of 3 µM dafachronic acid response;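 active = activation above the mean over all tested compounds plus 3 SD, cut at about 0.9% in these data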;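 also: 0% = DMSO-only wells and 100% = 3 µM delta7-dafachronic acid wells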
hcDAF-12 act: activates DAF-12 receptor from parasite H. contortus. HEK293 hcDAF-12 lit1-tk-luc reporter, luminescence; 0% DMSO, 100% Δ7-dafachronic acid. activation, % at 6.8 µM. 1.4% of 370,000 active;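 active = activation above the mean of all tested compounds plus 3 SD, cut at about 5.5% in these data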;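 also: 100% = response to 3 µM Δ7-dafachronic acid high control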
DAX1 inh-1: inhibitors of DAX1 repression of SF-1 activated StAR promoter; AID 652010; inhibition, % at 6.8 µM; HEK293T StAR-luciferase reporter, SF-1/DAX-1 repression relief; 1.1% of 370,000 active;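 active = inhibition above the mean over all tested compounds plus 3 SD, cut at about 3.6% in these data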;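 also: 0% = DAX-1 cells with DMSO and 100% = cells lacking DAX-1 with DMSO; higher inhibition means more luminescence from relief of DAX-1 repression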
hgDAF-12 ag: hgDAF-12 agonism, primary luciferase screen | 1.8% of 370,000 active | HEK293 GAL4-hgDAF12 UAS-luciferase reporter, agonist luminescence; normalized to butyrate control | activation, % at 6.8 µM;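 active = activation above a cutoff set at the mean of all screened compounds plus 3 SD, cut at about 10% in these data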;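 also: 0% = DMSO wells and 100% = sodium butyrate wells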
DAX1 inh-2: inhibits human nuclear receptor DAX1; 0.99% of 340,000 active; inhibition, % at 6.75 µM; P51843; HEK293 Gal4-DAX1 luciferase reporter, luminescence;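 active = inhibition above the mean over all tested compounds plus 3 SD, cut at about 4.2% in these data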;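 also: 0% = DAX1-transfected cells with DMSO and 100% = empty-vector control cells with DMSO; inhibition shows as a rise in luminescence from relieved DAX1 repression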
Target sequence (P51843 207-470 limits assumed): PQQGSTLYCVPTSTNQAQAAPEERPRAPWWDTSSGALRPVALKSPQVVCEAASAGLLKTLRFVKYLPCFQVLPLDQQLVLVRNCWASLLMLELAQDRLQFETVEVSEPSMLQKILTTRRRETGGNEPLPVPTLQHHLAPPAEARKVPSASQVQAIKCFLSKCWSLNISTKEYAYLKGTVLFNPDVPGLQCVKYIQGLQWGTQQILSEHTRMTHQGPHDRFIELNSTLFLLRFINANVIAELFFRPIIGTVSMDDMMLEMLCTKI
FXN GAA850 act: frataxin GAA850 promoter activation. activation, % at 6 µM. AID 540364. 0.56% of 360,000 active. HEK293 lucGAA850 FXN promoter luciferase reporter, 24 h; percent of 10 µM SAHA response;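 active = activation above the average of all compounds screened plus 3 SD, cutoff fixed separately per campaign, cut at about 7.5% in these data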;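 also: 0% = DMSO wells and 100% = 10 µM SAHA wells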
* = called active by the depositor; . = not tested or not shown.

SMILES	ssDAF12 agonist	hcDAF-12 act	DAX1 inh-1	hgDAF-12 ag	DAX1 inh-2	FXN GAA850 act
O=C(CSc1ccccc1)N1CCC2(CC1)OCCO2	-1	3	3.9*	4	1	3
COc1ccc(-n2c(-c3ccc(C)cc3)nc3ccccc3c2=O)cc1	-1	-1	0	1	2	2
CCC(NC(=O)OCc1ccccc1)P(=O)(Oc1ccccc1)Oc1ccccc1 (stereo unspecified)	-1	-3	-1	1	.	.
CC1CCCN(c2ccc(C(=O)N3CCC4(CC3)OCCO4)cc2[N+](=O)[O-])C1 (stereo unspecified)	-1	-3	1	-1	-1	-2
CCC12CCN(CC3(O)CC3)C(Cc3ccc(O)cc31)C2(C)C (stereo unspecified)	-1	0	0	-2	.	.
COCCNC(=O)CN1C(=O)CN=C(c2ccccc2)c2ccccc21	-1	-1	0	2	4.5*	0
COc1ccc(CNCC(=O)N2CCC3(CC2)OCCO3)cc1	-1	-1	0	5	0	1
CCN(CC)c1ccc(/C=C/[N+](=O)[O-])cc1	-2	1	0	4	-3	0
N#Cc1ccc2nc(-c3ccc(CN4CCC(n5c(=O)[nH]c6cc(Cl)ccc65)CC4)cc3)c(-c3ccccc3)nc2c1	-2	-3	-2	0	.	.
CN1C(=O)NC(=O)[C@]2(Cc3ccccc3N3CCN(c4ccccc4)CC32)C1=O (stereo partly specified)	0	4	2	8	2	1
COc1cc(C)c(CN2CC=C(c3ccc(F)cc3)CC2)cc1C	-1	1	0	-1	0	0
Cc1cc(/C=C2/C(=O)NC(=O)N(c3ccc(Br)cc3)C2=O)c(C)n1C	0	5.9*	0	3	3	2
CCCCn1c(O)c(/C=C2/C=CC=N2)c(=O)[nH]c1=O	-1	-2	0	0	5.4*	-1
Cc1ccc(/C=C2\C(=O)NC(=S)N(c3ccccc3F)C2=O)s1	-2	1	0	-1	1	1
COC(=O)C(O)(c1ccc(NC(=O)NC2CCCCC2)cc1)C(F)(F)F (stereo unspecified)	1	1	2	11*	1	7
COc1ccc(-c2nn(CCC#N)cc2C(=O)Nc2ccccc2Br)cc1[N+](=O)[O-]	-2	-2	0	0	4.9*	3
O=c1[nH]c(=S)n(Cc2ccc(F)cc2)c(O)c1C=NCC1CCCO1 (stereo unspecified)	-1	-2	-1	2	6.2*	2
CN(C(=O)Oc1ccc(C(C)(C)C)cc1)c1ccccc1	-1	-2	0	11*	0	1
NC(Cc1ccccc1)c1nc2ccccc2[nH]1 (stereo unspecified)	0	2	0	1	2	5
CC(=O)O[C@@]12CO[C@@H]1C[C@H](O)[C@@]1(C)C(=O)[C@H](O)C3=C(C)[C@@H](O)C[C@@](O)([C@@H](OC(=O)c4ccccc4)C12)C3(C)C (stereo partly specified)	-1	0	1	1	4.3*	0
COC(=O)C1(N(C)c2ccccc2)CCN(Cc2ccccc2)CC1	-1	2	1	0	.	.
NC(N)=Nc1ccc2[nH]c3c(c2c1)C[C@@]1(O)[C@H]2Cc4ccc(O)c5c4[C@@]1(CCN2CC1CC1)[C@H]3O5	.	.	.	.	-1	11*
CN(C)[C@@H]1C(=O)C(C(N)=O)=C(O)[C@@]2(O)C(=O)C3=C(O)c4c(O)cccc4[C@@](C)(O)C3C[C@@H]12 (stereo partly specified)	-2	0	0	-2	-1	19*
Cn1cccc1/C=C1/C(=O)NC(=O)N(C(C)(C)C)C1=O	-1	-1	-1	-2	4.8*	1
C[C@]12CC[C@H](O)C[C@H]1CC[C@@H]1[C@@H]2CC[C@]2(C)C(=O)CC[C@@H]12	-1	0	1	0	4.3*	2
O=C(O)C(O)(c1ccc(Cl)cc1)C1(O)CCCC1 (stereo unspecified)	-1	1	0	3	1	2
CC(C)(C)OC(=O)NCCCCC(N)[P+](=O)O (stereo unspecified)	0	-4	0	0	.	.

From PubChem BioAssay
